# Data published in PubChem BioAssay (EPA / NIEHS).
# Results filed as inconclusive are left out. Where a structure was tested more than once in an assay, its records may differ in their call. Activity calls are given as the source filed them. Rule for the calls: active = hit-call score of the fitted dose curve at least 0.9, where 1 is the maximum; inconclusive = response in the unintended direction; inactive = score below 0.9.
# Columns and labels:
# [1] = molecular target: Peroxisome proliferator-activated receptor gamma (Homo sapiens) (UniProt P37231); test: NVS_NR_hPPARg: NovaScreen (NVS) Nuclear Receptor Binding Assay for human Peroxisome Proliferator-activated Receptor gamma (PPARg) (AID 2283370)
# Peroxisome proliferator-activated receptor gamma (Homo sapiens), sequence (P37231 whole entry, looked up): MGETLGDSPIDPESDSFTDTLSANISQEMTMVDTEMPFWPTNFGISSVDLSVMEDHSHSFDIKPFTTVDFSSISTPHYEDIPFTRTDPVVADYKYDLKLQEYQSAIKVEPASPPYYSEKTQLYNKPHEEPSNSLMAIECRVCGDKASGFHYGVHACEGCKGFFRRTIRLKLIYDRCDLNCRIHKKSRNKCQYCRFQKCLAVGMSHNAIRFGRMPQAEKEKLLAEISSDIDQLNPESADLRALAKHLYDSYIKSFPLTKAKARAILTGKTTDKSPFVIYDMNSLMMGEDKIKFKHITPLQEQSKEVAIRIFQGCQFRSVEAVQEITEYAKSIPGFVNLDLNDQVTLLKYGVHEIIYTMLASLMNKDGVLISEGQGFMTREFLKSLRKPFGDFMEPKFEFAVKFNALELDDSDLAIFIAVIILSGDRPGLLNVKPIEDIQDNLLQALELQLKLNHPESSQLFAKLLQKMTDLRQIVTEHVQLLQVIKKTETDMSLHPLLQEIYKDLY
# Summary of the method: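 Cell-free fluorescence polarization binding to human PPARg protein, read 2 h after dosing. Primary screen in duplicate at 25 uM, actives followed in concentration series; loss of signal relative to DMSO scored.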
# [2] = molecular target: guinea pig Sigma Receptor, Non-selective Binding, SIGMAR1 (gene 100135589) (UniProt Q60492); test: NVS_OR_gSIGMA_NonSelective: NovaScreen (NVS) Nuclear Receptor Binding Assay for guinea pig Sigma Receptor, Non-selective Binding (AID 2283367)
# guinea pig Sigma Receptor, Non-selective Binding, SIGMAR1 (gene 100135589), sequence (Q60492 whole entry, looked up): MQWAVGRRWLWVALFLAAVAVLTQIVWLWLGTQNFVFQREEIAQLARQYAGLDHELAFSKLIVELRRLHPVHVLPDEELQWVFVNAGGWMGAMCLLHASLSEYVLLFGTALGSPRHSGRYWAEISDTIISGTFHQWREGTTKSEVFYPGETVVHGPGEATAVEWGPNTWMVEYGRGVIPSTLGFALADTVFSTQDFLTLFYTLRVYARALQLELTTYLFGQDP
# Summary of the method: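 Test chemicals were screened in duplicate at 25 uM, then in concentration series if active, against radioligand binding to guinea pig brain membranes; filtration and scintillation counting at 1 h measured remaining bound ligand.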
# [3] = test system: guinea pig Dopamine Transporter (DAT), gene 100714898; test: NVS_TR_gDAT: NovaScreen (NVS) Transporter Assay for guinea pig Dopamine Transporter (DAT) (AID 2283369);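 note: active compounds lower bound radioligand signal relative to DMSO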
# Summary of the method: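 Guinea pig striatal membranes, cell-free radioligand binding with filter-based scintillation counting, read 2 h after dosing. Loss of signal versus DMSO baseline; single-concentration primary (25 uM) then concentration-response up to 50 uM.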
# [4] = test system: rat Norepinephrine Transporter (NET), gene 83511; test: NVS_TR_rNET: NovaScreen (NVS) Transporter Assay for rat Norepinephrine Transporter (NET) (AID 2283373)
# Summary of the method: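 Competitive radioligand displacement at the rat NET using forebrain membrane preparations, 1 h incubation, filter-based scintillation readout. Primary testing in duplicate at a single 25 uM concentration; confirmed actives retested across concentrations.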
# [5] = molecular target: Nuclear receptor subfamily 1 group I member 2 (Homo sapiens) (UniProt O75469); test: NVS_NR_hPXR: NovaScreen (NVS) Nuclear Receptor Binding Assay for human Pregnane X Receptor (PXR) (AID 2283365);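 note: a drop in FRET signal versus DMSO baseline means the compound binds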
# Nuclear receptor subfamily 1 group I member 2 (Homo sapiens), sequence (O75469 whole entry, looked up): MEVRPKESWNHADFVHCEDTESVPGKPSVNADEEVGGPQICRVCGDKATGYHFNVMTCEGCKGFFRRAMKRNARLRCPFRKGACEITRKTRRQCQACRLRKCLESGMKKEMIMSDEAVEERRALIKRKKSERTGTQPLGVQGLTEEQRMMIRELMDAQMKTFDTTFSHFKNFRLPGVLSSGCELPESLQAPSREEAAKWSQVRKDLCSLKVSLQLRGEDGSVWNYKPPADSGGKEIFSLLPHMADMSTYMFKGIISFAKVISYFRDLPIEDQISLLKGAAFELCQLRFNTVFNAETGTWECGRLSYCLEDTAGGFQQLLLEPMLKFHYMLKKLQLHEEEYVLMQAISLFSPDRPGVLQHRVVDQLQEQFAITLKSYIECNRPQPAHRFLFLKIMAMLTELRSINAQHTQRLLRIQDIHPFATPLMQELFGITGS
# Summary of the method: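 Cell-free TR-FRET binding assay with extracted human PXR protein, read 2 h after dosing. Primary screen run in duplicate at 25 uM, actives followed in concentration series; loss of signal fitted against DMSO baseline.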
# [6] = molecular target: human Adenosine Transporter (Adot), SLC29A1 (gene 2030) (UniProt Q99808); test: NVS_TR_hAdoT: NovaScreen (NVS) Transporter Assay for human Adenosine Transporter (Adot) (AID 2283368)
# human Adenosine Transporter (Adot), SLC29A1 (gene 2030), sequence (Q99808 whole entry, looked up): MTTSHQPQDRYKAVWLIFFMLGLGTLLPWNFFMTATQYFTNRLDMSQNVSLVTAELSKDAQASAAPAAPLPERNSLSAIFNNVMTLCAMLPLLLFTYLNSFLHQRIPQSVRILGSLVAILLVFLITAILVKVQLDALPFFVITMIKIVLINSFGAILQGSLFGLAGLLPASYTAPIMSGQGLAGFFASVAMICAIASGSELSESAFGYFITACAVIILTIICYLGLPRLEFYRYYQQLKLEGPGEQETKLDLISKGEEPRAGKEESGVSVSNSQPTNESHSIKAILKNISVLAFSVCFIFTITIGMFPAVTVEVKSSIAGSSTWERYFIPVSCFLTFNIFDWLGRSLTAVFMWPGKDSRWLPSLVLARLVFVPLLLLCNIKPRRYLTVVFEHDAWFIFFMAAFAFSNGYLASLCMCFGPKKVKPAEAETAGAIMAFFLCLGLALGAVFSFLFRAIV
# Experimental: NVS_TR_hAdoT is a biochemical, single-readout assay that uses extracted gene-proteins from U937 in a cell-free assay. Measurements were taken 1 hour after chemical dosing in a 96-well plate.NVS_TR_hAdoT is one of one assay component(s) measured or calculated from the NVS_TR_hAdoT assay. It is designed to make measurements of radioligand binding, a form of binding reporter, as detected with scintillation counting signals by Filter-based radiodetection technology.Data from the assay component NVS_TR_hAdoT was analyzed into 1 assay endpoint. This assay endpoint, NVS_TR_hAdoT, was analyzed in the positive analysis fitting direction relative to DMSO as the negative control and baseline of activity. Using a type of binding reporter, loss-of-signal activity can be used to understand changes in the binding as they relate to the gene SLC29A1. Furthermore, this assay endpoint can be referred to as a primary readout, because the performed assay has only produced 1 assay endpoint. To generalize the intended target to other relatable targets, this assay endpoint is annotated to the transporter intended target family, where the subfamily is nucleoside transporter.
# (§1) Binding assays used specific radioligands (tritiated, iodinated) with non-radioactive competitive displacement ligands in agonist or antagonist protocols (as indicated) and various reference compounds and inhibitors to titrate specific binding to receptors and transporters. Most enzyme assays (CYPs, kinases, phosphatases, proteases, HDACs) used recombinant protein and specific substrates (fluorescence mostly, some colorimetric and radioactive) and inhibitors, followed by a biochemical separation of substrate and product. All assays for the biochemical HTS were initially run in duplicate at a single concentration (10 uM for CYP450 assays and 25 uM for all others). Assay-chemical combinations meeting a pre-defined threshold (e.g., 30% inhibition and other criteria defined below) were then run in singleton concentration-response format with maximum concentration of 20 uM for CYPs and 50 uM for all others. Each assay was run with positive and negative controls, and concurrent controls on every plate. The follow-up (secondary) screen tested active chemical-pairs in concentration series, as well as a few additional assays not tested in the primary screen, some selected negative inactives, and several cases re-run in the concentration series for confirmatory purposes.
# [7] = molecular target: human Thyroid Receptor Alpha (TRa), THRA (gene 7067) (UniProt P10827); test: NVS_NR_hTRa_Antagonist: NovaScreen (NVS) Nuclear Receptor Binding Assay for human Thyroid Receptor Alpha Antagonism (TRa) (AID 2283362)
# human Thyroid Receptor Alpha (TRa), THRA (gene 7067), sequence (P10827 whole entry, looked up): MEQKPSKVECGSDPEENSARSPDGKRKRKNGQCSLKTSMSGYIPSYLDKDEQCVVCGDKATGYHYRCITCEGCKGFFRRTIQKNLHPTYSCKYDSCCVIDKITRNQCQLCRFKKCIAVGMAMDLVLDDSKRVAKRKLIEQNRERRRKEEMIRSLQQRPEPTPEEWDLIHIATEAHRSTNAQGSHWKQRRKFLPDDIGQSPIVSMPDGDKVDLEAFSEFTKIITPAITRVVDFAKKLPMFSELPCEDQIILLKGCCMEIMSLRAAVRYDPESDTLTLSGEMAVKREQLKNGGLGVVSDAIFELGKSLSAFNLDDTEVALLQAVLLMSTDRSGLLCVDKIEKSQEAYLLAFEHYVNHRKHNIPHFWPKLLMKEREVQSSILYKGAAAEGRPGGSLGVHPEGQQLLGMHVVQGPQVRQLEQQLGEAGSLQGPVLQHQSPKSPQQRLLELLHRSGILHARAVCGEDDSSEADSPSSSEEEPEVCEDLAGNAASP
# Summary of the method: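 Cell-free AlphaLISA chemiluminescent binding read 1 h after dosing, antagonist mode; signal loss versus DMSO baseline. Primary screen in duplicate at 25 uM, then concentration series for actives.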
# [8] = molecular target: rat Androgen Receptor (AR), Ar (gene 24208) (UniProt P15207); test: NVS_NR_rAR: NovaScreen (NVS) Nuclear Receptor Binding Assay for rat Androgen Receptor (AR) (AID 2283366)
# rat Androgen Receptor (AR), Ar (gene 24208), sequence (P15207 whole entry, looked up): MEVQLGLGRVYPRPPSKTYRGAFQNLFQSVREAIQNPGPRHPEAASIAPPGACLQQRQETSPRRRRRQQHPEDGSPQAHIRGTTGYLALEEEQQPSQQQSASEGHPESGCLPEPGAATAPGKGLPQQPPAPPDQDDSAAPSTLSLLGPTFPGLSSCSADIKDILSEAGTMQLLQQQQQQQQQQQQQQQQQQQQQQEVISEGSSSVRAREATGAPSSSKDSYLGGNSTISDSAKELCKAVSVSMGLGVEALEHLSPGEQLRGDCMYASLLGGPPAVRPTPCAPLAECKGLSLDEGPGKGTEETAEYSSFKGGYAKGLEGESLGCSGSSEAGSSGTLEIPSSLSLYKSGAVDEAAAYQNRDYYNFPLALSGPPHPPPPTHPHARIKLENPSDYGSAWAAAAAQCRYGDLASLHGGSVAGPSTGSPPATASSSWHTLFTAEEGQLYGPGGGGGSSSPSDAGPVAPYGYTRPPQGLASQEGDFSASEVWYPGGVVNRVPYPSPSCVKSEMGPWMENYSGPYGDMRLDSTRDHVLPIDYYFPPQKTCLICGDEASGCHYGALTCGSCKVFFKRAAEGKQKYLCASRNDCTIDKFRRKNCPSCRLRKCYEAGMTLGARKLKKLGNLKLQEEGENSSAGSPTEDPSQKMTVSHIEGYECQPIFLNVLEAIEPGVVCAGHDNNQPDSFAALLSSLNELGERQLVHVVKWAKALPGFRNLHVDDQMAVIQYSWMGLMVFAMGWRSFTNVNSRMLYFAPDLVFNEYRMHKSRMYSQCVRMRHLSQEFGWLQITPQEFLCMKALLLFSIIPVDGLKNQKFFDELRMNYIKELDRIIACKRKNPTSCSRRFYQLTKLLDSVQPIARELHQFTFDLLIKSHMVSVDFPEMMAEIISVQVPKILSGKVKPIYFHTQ
# Summary of the method: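 Actives from a duplicate single-concentration (25 uM) primary run went on to concentration series. Displacement of radioligand was counted by filtration and scintillation, 18 h post-dose, using prostate extracts from testosterone-pretreated rats, with DMSO as baseline.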
# [9] = molecular target: human Serotonin Transporter (SERT), SLC6A4 (gene 6532) (UniProt P31645); test: NVS_TR_hSERT: NovaScreen (NVS) Transporter Assay for human Serotonin Transporter (SERT) (AID 2283372)
# human Serotonin Transporter (SERT), SLC6A4 (gene 6532), sequence (P31645 whole entry, looked up): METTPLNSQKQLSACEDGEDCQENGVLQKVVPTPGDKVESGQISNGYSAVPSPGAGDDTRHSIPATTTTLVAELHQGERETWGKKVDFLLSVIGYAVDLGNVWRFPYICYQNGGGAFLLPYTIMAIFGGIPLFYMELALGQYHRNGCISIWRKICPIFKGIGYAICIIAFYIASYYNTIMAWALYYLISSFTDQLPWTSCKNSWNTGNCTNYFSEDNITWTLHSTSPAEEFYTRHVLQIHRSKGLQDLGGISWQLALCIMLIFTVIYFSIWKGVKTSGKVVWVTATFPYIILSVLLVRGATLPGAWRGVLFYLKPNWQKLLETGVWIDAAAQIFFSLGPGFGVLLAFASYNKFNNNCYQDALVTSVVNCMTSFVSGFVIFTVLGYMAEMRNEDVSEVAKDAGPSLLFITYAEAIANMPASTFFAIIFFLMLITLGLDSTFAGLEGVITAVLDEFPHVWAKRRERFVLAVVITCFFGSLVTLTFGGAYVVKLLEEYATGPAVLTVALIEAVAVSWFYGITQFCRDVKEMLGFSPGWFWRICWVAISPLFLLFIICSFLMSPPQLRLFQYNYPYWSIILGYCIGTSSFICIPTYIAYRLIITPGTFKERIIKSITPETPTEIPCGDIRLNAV
# Experimental: NVS_TR_hSERT is a biochemical, single-readout assay that uses extracted gene-proteins from Human platelet membranes in a tissue-based cell-free assay. Measurements were taken 1 hour after chemical dosing in a 96-well plate.NVS_TR_hSERT is one of one assay component(s) measured or calculated from the NVS_TR_hSERT assay. It is designed to make measurements of radioligand binding, a form of binding reporter, as detected with scintillation counting signals by Filter-based radiodetection technology.Data from the assay component NVS_TR_hSERT was analyzed into 1 assay endpoint. This assay endpoint, NVS_TR_hSERT, was analyzed in the positive analysis fitting direction relative to DMSO as the negative control and baseline of activity. Using a type of binding reporter, loss-of-signal activity can be used to understand changes in the binding as they relate to the gene SLC6A4. Furthermore, this assay endpoint can be referred to as a primary readout, because the performed assay has only produced 1 assay endpoint. To generalize the intended target to other relatable targets, this assay endpoint is annotated to the transporter intended target family, where the subfamily is neurotransmitter transporter.
# as §1, with “Assay-chemical combinations meeting a pre-defined threshold (e.g., 30% inhibition and other criteria defined below) were then run in singleton concentration-response format with maximum concentration of 20 uM for CYPs and 50 uM for all others.” left out
# [10] = molecular target: Glucocorticoid receptor (Homo sapiens) (UniProt P04150); test: NVS_NR_hGR: NovaScreen (NVS) Nuclear Receptor Binding Assay for human Glucocorticoid Receptor (GR) (AID 2283363)
# Glucocorticoid receptor (Homo sapiens), sequence (P04150 whole entry, looked up): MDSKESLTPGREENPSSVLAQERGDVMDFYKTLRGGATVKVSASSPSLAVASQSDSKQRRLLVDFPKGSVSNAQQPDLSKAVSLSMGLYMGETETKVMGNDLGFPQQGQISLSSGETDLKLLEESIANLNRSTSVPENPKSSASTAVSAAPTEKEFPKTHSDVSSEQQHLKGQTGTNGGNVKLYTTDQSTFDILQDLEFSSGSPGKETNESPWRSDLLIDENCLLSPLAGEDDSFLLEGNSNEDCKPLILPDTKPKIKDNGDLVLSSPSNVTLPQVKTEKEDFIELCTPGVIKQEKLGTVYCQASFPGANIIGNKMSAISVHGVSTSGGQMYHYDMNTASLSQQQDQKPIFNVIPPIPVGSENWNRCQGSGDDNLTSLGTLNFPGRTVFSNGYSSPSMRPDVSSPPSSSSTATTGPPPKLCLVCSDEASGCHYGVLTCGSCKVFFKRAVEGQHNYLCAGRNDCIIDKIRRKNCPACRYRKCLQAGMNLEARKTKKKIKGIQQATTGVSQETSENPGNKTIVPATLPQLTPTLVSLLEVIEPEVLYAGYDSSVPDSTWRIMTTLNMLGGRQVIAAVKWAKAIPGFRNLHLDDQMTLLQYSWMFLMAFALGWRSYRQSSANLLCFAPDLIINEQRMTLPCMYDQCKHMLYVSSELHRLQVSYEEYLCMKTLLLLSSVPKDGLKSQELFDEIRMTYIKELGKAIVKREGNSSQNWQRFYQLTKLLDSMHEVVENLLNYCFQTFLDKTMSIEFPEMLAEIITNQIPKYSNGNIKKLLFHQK
# Summary of the method: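 Single-readout cell-free binding: radioligand plus extracted receptor, 16-hour dosing, filter radiodetection; 25 uM duplicate primary, concentration series secondary.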
smiles,measurement,setting,value
CC(C)(O)c1cnn2c(-c3ccc(F)c(-c4c(F)cccc4C#N)c3)cnc2n1,outcome,[1],inactive
N#CC(Br)(Br)C(N)=O,outcome,[2],inactive
Nc1ccc(Cc2ccc(N)cc2)cc1,outcome,[3],inactive
same,outcome,[4],inactive
OCCOCCO,outcome,[5],inactive
CCNS(=O)(=O)C(F)(F)C(F)(F)C(F)(F)C(F)(F)C(F)(F)C(F)(F)C(F)(F)C(F)(F)F,outcome,[5],inactive
same,outcome,[6],inactive
same,outcome,[1],inactive
Cc1cc(N=Nc2ccccc2C)ccc1N,outcome,[7],inactive
same,outcome,[8],inactive
same,outcome,[1],inactive
CCCCCCCCCCCCCN1CC(C)OC(C)C1 (stereo not given),outcome,[5],inactive
same,AC50,[2],0.0622 µM (active)
c1ccc(N=Nc2ccccc2)cc1,outcome,[1],inactive
CC(C)N(Cc1ccccc1)C(=O)C(C)(C)C,AC50,[3],13.7 µM (active)
CC(C)(C)C(O)(CCc1ccc(Cl)cc1)Cn1cncn1 (stereo not given),outcome,[2],inactive
same,AC50,[3],8.79 µM (active)
Clc1ccc(C(c2ccc(Cl)cc2)C(Cl)Cl)cc1,outcome,[7],inactive
C[C@]12C=CC3=C4CCC(=O)C=C4CC[C@H]3[C@@H]1CC[C@@H]2O,AC50,[6],35.2 µM (active)
same,AC50,[1],41.5 µM (active)
same,outcome,[1],inactive
same,outcome,[9],inactive
O=C(Nc1ccccc1)c1ccccc1I,AC50,[3],12.8 µM (active)
same,outcome,[1],inactive
CCC[CH2][Sn]([Cl])([CH2]CCC)[CH2]CCC,AC50,[10],0.726 µM (active)
same,AC50,[6],34.6 µM (active)
same,AC50,[3],11.1 µM (active)
same,AC50,[9],11.2 µM (active)
same,AC50,[4],14.4 µM (active)
O=Cc1ccco1,outcome,[9],inactive
CCC(C)c1ccc(O)cc1 (stereo not given),AC50,[3],4.96 µM (active)
same,outcome,[4],inactive
CC(C)COC(=O)c1ccccc1C(=O)OCC(C)C,outcome,[1],inactive
Nc1ccc(N=Nc2ccccc2)cc1,AC50,[3],15 µM (active)
same,outcome,[1],inactive
